TRb SRC2 PPI = qHTS for Inhibitors of the Interaction of Thyroid Hormone Receptor and Steroid Receptor Coregulator 2 | Thyroid hormone receptor beta (Homo sapiens), P10828 | TRbeta-SRC2 peptide binding, fluorescence polarization; receptor liganded with 1 µM T3 | Potency, µM (highest dose often 106 µM), actives largely listed as inhibitors | 280,000 tested, 0.065% active; also: nearly all actives have a fitted effect of over 50% in size
Target sequence (P10828 whole entry, looked up): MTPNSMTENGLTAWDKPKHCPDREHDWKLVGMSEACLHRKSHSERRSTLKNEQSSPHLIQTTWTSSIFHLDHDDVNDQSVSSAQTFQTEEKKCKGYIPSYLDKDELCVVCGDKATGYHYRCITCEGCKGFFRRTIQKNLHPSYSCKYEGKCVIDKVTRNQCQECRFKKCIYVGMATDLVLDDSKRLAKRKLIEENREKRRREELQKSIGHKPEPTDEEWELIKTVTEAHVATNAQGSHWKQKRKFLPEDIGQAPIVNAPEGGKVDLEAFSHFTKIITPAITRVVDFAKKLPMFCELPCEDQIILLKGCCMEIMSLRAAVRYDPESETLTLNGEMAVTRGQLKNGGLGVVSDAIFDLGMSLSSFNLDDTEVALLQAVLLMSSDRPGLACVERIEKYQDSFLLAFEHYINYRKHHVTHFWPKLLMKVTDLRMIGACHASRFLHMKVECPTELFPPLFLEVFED
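A fluorescence polarization screen tested compounds at multiple concentrations against complex formation between 0.6 uM TRb ligand-binding domain and 20 nM Texas Red SRC2 peptide, with 1 uM T3 present; readout after 5 hr.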
Tau fluor cs = Counterscreen qHTS for Inhibitors of Tau Fibril Formation, Fluorescence Polarization; Potency, µM (series often up to 57.7 µM); 280,000 tested, 0.93% active; tau K18 P301L Alexa594 fluorescence, heparin fibrillization; also: nearly all actives have a fitted effect of over 55% in size
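Human tau K18 P301L (15 uM unlabeled, 0.24 uM Alexa 594-labeled) in 100 mM sodium acetate pH 7 with 20 uM heparin, 6 hr at 37 C. ThT 30 uM added, 1 hr ambient; Alexa 594 FP and total fluorescence read at 555/632 nm.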
Tau fibril FP = qHTS for Inhibitors of Tau Fibril Formation, Fluorescence Polarization; 280,000 tested, 0.39% active; K18 P301L tau heparin fibrillization, Alexa594 FP, 6 h; Potency, µM (top dose mostly 57.7 µM), hits mostly inhibitors; also: nearly all actives have a fitted effect of over 55% in size
Target sequence (P10636 561-689 P618L limits assumed): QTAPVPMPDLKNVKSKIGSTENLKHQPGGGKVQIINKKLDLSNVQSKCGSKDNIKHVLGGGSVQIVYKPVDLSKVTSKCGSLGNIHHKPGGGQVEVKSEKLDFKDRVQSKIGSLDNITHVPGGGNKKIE
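Read-out: fluorescence polarization of Alexa 594-labeled tau (0.24 uM), 555 nm excitation, 632 nm emission. Mixtures held 15 uM unlabeled K18 P301L, compound and 20 uM heparin, pH 7 acetate buffer, incubated 6 hr at 37 C.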
Tau fibril ThT = qHTS for Inhibitors of Tau Fibril Formation, Thioflavin T Binding; Microtubule-associated protein tau (Homo sapiens), P10636; recombinant tau K18 P301L, heparin-induced fibrillization, ThT fluorescence; Potency, µM (series often up to 57.4 µM), most hits filed as inhibitors; 270,000 tested, 2.1% active; also: nearly all actives have a fitted effect of over 55% in size
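ThT emission at 510 nm, taken 1 hr after adding 30 uM dye, quantifies aggregates formed when 20 uM heparin acts on human tau K18 P301L for 6 hr at 37 C.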
TexasRed fluor = Total Fluorescence Counterscreen for Inhibitors of the Interaction of Thyroid Hormone Receptor and Steroid Receptor Coregulator 2; TRb/SRC2 Texas Red total fluorescence interference; Potency, µM (highest dose often 106 µM); 280,000 tested, 0.29% active; AID 1479, 2009; active = well fitted curve in either direction with a large enough effect; inconclusive = small, poorly fitted or top-dose-only effect
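Human TRβ ligand-binding domain (0.6 uM) and Texas Red SRC2 peptide (20 nM) in Tris buffer with 1 uM T3 and 5% DMSO were incubated with pinned compound for 5 hr at ambient temperature. Total fluorescence was computed as S + 2P (555/632 nm).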
A number is an active result; - = inactive; ? = inconclusive; . = no result given; [ ] = remark or other dose. In the library only some 3% were active in any assay of this set; here they are far more common. Unless noted, calls follow the shape of the dose curve; as a rule, active = well fitted curve in the direction sought with a large enough effect; inconclusive = small, poorly fitted or top-dose-only effect, or another doubt; inactive = no such curve, though single readings can be large; an effect the other way counts as inactive or inconclusive.

SMILES	TRb SRC2 PPI	Tau fluor cs	Tau fibril FP	Tau fibril ThT	TexasRed fluor
COC(=O)C(C)n1nnc2sc(-c3ccccc3)cc2c1=O (configuration not stated)	-	-	-	?	-
N#CCC(=O)Nc1ccc(C(=O)OCC(=O)Nc2ccccc2Sc2ccccc2)cc1	-	?	28µM	-	-
Cc1nc2ccc(N=NC3=C(O)CC(C)(C)CC3=O)cc2s1	-	-	-	?	-
Cn1cc(/C=C/C(=O)c2ccccc2)c2ccccc21	-	?	-	?	-
Cc1ccc(NC(=O)CSc2nc(-c3ccccc3Cl)nc3cc(=O)[nH]n23)c(C)c1	-	-	-	-	-
Cc1ccccc1NS(=O)(=O)c1ccc2[nH]cc(C(=O)NC(C)c3ccccc3)c(=O)c2c1 (configuration not stated)	-	?	25.1µM	-	-
COc1cc(CNc2ccc(N3CCOCC3)cc2)cc(Br)c1OC	-	-	-	?	-
CCOCCSc1c(C)cnc2c1c(=O)n(C)c(=O)n2C	-	-	-	-	-
CCc1cc2c(nc1CC)CCN(CC/C(C)=N/OC[C@@H](C)[C@H](OCc1ccccc1)C(C)C)C2	-[11.2 µM]	-[11.6 µM]	-[11.6 µM]	-[11.5 µM]	-[11.2 µM]
Cc1ccc(-c2cc(-c3ccc4c(c3)NC(=O)CO4)nc3c2COc2ccccc2-3)cc1	-	-	?	-	-
CC(=O)Oc1c(C)cc(Cl)cc1C(=O)Nc1ccc([N+](=O)[O-])cc1Cl	-	?	-	2.82µM	-
Cc1cc(N)n2ncc(-c3ccc(F)cc3)c2n1	-	?	?	?	-
COC(=O)c1ccc([C@H]2Nc3ccc(S(=O)(=O)Nc4ccc(F)cc4)cc3[C@H]3C=CC[C@H]32)cc1	-	?	-	?	-
CCCCN1CCC2C=CCC(C(=O)O)C2C1=O (configuration not stated)	-	.	.	.	-
CC(C)(C)C(=O)Nc1ccccc1C(=O)OCc1cc(=O)n2ccsc2n1	-	-	-	-	-
Cc1ccc2nc(-c3ccc(Cl)s3)c(Nc3ccc4c(c3)OCCO4)n2c1	-	?	-	-	-
O=[N+]([O-])c1ccc(N2CCN(C(=S)Nc3ccc(F)cc3)CC2)cc1	-	?	-	?	-
Cc1ccc2nc(/C(C#N)=C\c3cc(O)ccc3[N+](=O)[O-])[nH]c2c1	-	-	-	15.8µM	-
O=C(Nc1ccc(Cl)c(Cl)c1)C1=Cc2ccccc2OC1	-	?	16µM	?	-
COc1ccc(-c2cc(=O)c3c(O)cc(O)c(-c4cc(-c5cc(=O)c6c(O)cc(O)cc6o5)ccc4OC)c3o2)cc1	-	-	18µM	-	-
Cc1cccc(Nc2nc(-c3ccccc3)nc3ccccc23)c1	-	6.3µM[quencher]	8.9µM	-	-
CC(/C=N/Nc1nnc2c(n1)[nH]c1ccccc12)=C\c1ccco1	-	?	-	6.3µM	-
COc1ccc(-c2cc(C(=O)OCC(=O)Nc3ccc4c(c3)OCO4)c3ccccc3n2)cc1	-	8.91µM[quencher]	-	?	-
COc1ccc(CNC(=O)CCc2c(C)c3cc4c(C)coc4cc3oc2=O)cc1	-	-	-	-	-
COC(=O)[C@@]1(Cc2ccccc2)[C@H]2c3cc(C(=O)N4CCCC4)n(Cc4ccc(S(C)(=O)=O)cc4)c3C[C@H]2CN1C(=O)c1ccccc1	-	-	-	-	-
SMILES	TRb SRC2 PPI	Tau fluor cs	Tau fibril FP	Tau fibril ThT	TexasRed fluor
Cc1ccc2c(=O)c3ccccc3n(CCCN)c2c1C	-	-	-	-	-
COc1ccc(-c2c(O)c3cc(O)cc(O)c3oc2=O)cc1	-	.	.	.	-
COC(=O)C1(C(=O)OC)CC2=C[C@H](CC2=O)Cc2ccccc2[C@@H]1C[N+](=O)[O-]	-	-	-	-	-
Cc1cc2ccccn2c1C(=S)NC(=O)c1ccccc1	-	-	-	16µM	-
O=C(N/N=C\c1ccc(-c2ccccc2[N+](=O)[O-])o1)C1COc2ccccc2O1 (configuration not stated)	-	?	?	12.6µM	-
COc1ccc(/C=N/OCC(=O)N=Nc2c(O)[nH]c3ccc(Br)cc23)cc1	-	?	?	5µM	-
N#Cc1c(/N=C/c2ccco2)sc2c1CCCCC2	-	-	-	4.5µM	-
CCOc1ccc(NC(=O)CC2Nc3cccc4cccc(c34)NC2=O)cc1 (configuration not stated)	-	16µM[quencher]	-	14µM	-
N/C(=C\C(=O)c1cc(Cl)ccc1O)C(Cl)(Cl)Cl	-	-	?	18µM	-
COc1ccc2[nH]c(C)c(CCN(Cc3cccs3)C(=S)Nc3cccc(F)c3)c2c1	-	10µM[quencher]	-	?	-
CN(Cc1ccco1)c1ccnc(-c2ccoc2)n1	-	?	?	22µM	-
CC(=O)C1=C(C)NC(SCC(=O)c2ccc(F)cc2)=C(C#N)C1c1ccco1 (configuration not stated)	-	?	-	16µM	-
Cc1cccc(-c2nc(C(N)=O)c3c(n2)n(-c2ccc4c(c2)OCO4)c(=O)n3C)c1	-	-	-	-	-
COc1ccc(-c2cc3ccccc3[nH]2)cc1	-	?	?	?	-
Clc1ccc(CNc2ncnc3onc(-c4ccc(Cl)cc4)c23)cc1	-	?	-	-	-
COc1cc(/C=C2/S/C(=N/S(=O)(=O)Cc3ccccc3)NC2=O)c([N+](=O)[O-])cc1OC	-	-	-	?	-
O=C(N/N=C1/C[C@@H](O)[C@@H](O)[C@@H]2[C@@H]3C(=O)N(c4cccc(Oc5ccccc5)c4)C(=O)[C@H]3CC[C@@H]12)OCc1ccccc1	-[11.2 µM]	-[11.6 µM]	-[11.6 µM]	-[11.5 µM]	-[11.2 µM]
O=C(NNC(=S)NC(=O)c1sc2ccccc2c1Cl)c1ccc(Cl)cc1	-	-	-	14.1µM	-
COC(=O)C1=C(C(=O)OC)[C@@H]2N(C)c3ccccc3[C@@]23C[C@@H](C(=O)OC)N(S(=O)(=O)c2ccc(C)cc2)C3=N1	-[11.2 µM]	-[11.6 µM]	-[11.6 µM]	-[11.5 µM]	-[11.2 µM]
O=C(Nc1nc(=S)ss1)c1ccc(Cl)cc1Cl	-	-	?	32µM	-
COc1ccccc1C(=O)NCCSc1c(C)[nH]c2ccccc12	-	16µM[quencher]	-	?	-
Cc1sc(-c2ccncc2)nc1OC(=O)c1cc(Cl)cc(Cl)c1	-	-	-	28µM	-
COc1ccc(N2Nc3n[nH]c(N)c3N2)cc1	-	?	-	8.9µM	-
COc1cc(N2CCCC2)c(OC)cc1/C=C1/NC(=S)NC1=O	-	?	-	11.2µM	-
